# Reference: the supplement of paper PMC10105736
# Unmarked numbers belong to inactive results.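 Rule for the calls: active = MAPPIT score above the 99th percentile of random reference set scores in the same batch; inactive = at or below it.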
# Key:
# Assay in all cases: MAPPIT interaction score (arbitrary units); higher = stronger binary interaction signal, active = hit call of the paper
# Dhod = conditions: MAPPIT configuration: N-N; pair source set: Curagen_high_conf
# cindr = conditions: MAPPIT configuration: N-N; pair source set: Lit-BM-16
# Coprox = conditions: MAPPIT configuration: N-N; pair source set: RRS
# Cpr47Eg = conditions: MAPPIT configuration: N-N; pair source set: Lit-BM-16
# RpS13 = conditions: pair source set: Lit-BM-16
# Sas-6 = conditions: pair source set: Lit-BM-16
# cnn = conditions: pair source set: Lit-BM-16
# Deaf1 = conditions: MAPPIT configuration: N-N; pair source set: screen_1
# Cnb = conditions: MAPPIT configuration: N-N; pair source set: Lit-BM-16
# DIP1 = conditions: MAPPIT configuration: N-N; pair source set: screen_2
# kermit = conditions: MAPPIT configuration: N-N; pair source set: Curagen_high_conf
# shv = conditions: MAPPIT configuration: N-N; pair source set: Curagen_high_conf
# Cpr62Ba = conditions: pair source set: RRS
# CycG = conditions: MAPPIT configuration: N-N; pair source set: Finley_Y2H
# Cpr56F = conditions: MAPPIT configuration: N-N; pair source set: Finley_Y2H
# c-cup = conditions: MAPPIT configuration: N-N; pair source set: Finley_Y2H
# ix = conditions: MAPPIT configuration: N-N; pair source set: Finley_Y2H
# Dfd = conditions: MAPPIT configuration: N-N; pair source set: Finley_Y2H
# Cp190 = conditions: MAPPIT configuration: N-N; pair source set: Lit-BM-16
# mod(mdg4) = conditions: pair source set: Lit-BM-16
# Cyp1 = conditions: pair source set: Lit-BM-16
# 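Note: HEK293T cells with Epo stimulation, STAT-responsive firefly luciferase reporter, fold induction versus unstimulated cells divided by the larger fold induction of two negative controls lacking either bait or prey.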
binder,measurement,setting,value
bsk (protein) MTTAQHQHYTVEVGDTNFTIHSRYINLRPIGSGAQGIVCAAYDTITQQNVAIKKLSRPFQNVTHAKRAYREFKLMKLVNHKNIIGLLNAFTPQRNLEEFQDVYLVMELMDANLCQVIQMDLDHDRMSYLLYQMLCGIKHLHSAGIIHRDLKPSNIVVKADCTLKILDFGLARTAGTTFMMTPYVVTRYYRAPEVILGMGYTENVDIWSVGCIMGEMIRGGVLFPGTDHIDQWNKIIEQLGTPSPSFMQRLQPTVRNYVENRPRYTGYSFDRLFPDGLFPNDNNQNSRRKASDARNLLSKMLVIDPEQRISVDEALKHEYINVWYDAEEVDAPAPEPYDHSVDEREHTVEQWKELIYEEVMDYEAHNTNNRTR,MAPPIT interaction score,Dhod,1.59
same,MAPPIT interaction score,cindr,0.0365
Ilp6 (protein) MVLKVPTSKVLLVLATLFAVAAMISSWMPQVAASPLAPTEYEQRRMMCSTGLSDVIQKICVSGTVALGDVFPNSFGKRRKRDLQNVTDLCCKSGGCTYRELLQYCKG,MAPPIT interaction score,Coprox,-0.378
Cnb (protein) MGNETSLPMDMCSNFDADEIRRLGKRFRKLDLDNSGALSIDEFMSLPELQQNPLVQRVIDIFDADGNGEVDFKEFIQGVSQFSVRGDKLSKLRFAFRIYDMDNDGYISNGELFQVLKMMVGNNLKDTQLQQIVDKTICFADKDEDGKISFDEFCSVVGNTDIHKKMVVDV,MAPPIT interaction score,Cpr47Eg,0.368
same,MAPPIT interaction score,RpS13; MAPPIT configuration: N-C,0.361
same,MAPPIT interaction score,RpS13; MAPPIT configuration: N-N,-0.0673
same,MAPPIT interaction score,Sas-6; MAPPIT configuration: N-C,0.335
same,MAPPIT interaction score,Sas-6; MAPPIT configuration: N-N,-0.212
same,MAPPIT interaction score,cnn; MAPPIT configuration: N-C,-0.173
same,MAPPIT interaction score,cnn; MAPPIT configuration: N-N,0.273
Clamp (protein) MEDLTKNIIFTNAINGQPATIQYQTADGTILKQPKIEGQKTEQQPTFYYTTNGNGGTVNLAQLATTDDNKTCYIAQPVGGYNYALVNGMPLNQGAALGIATVDAQGRIQIVNQNKPIAANTISNISFKCDVCSDMFPHLALLNAHKRMHTDGEQQQQQQHNAQAGGDSIAVVSAQGLVQAQNIIGNGQMGQIQIVSSDTLEPVQQSVMQQQQHESKASKCINCGSSMLQQSKRKGPKQVRCESCMQAEQTAQQQQQLFVAQDGQMAHPVQIISTTPQAQAQLQQIVAAQTGGTTPKREASSGSGHHPVKKRNSQQMTKCQKCNGSGVVLVGQHSHASHSGVGGSVKQSVTVKTENPSKPFSCNICGGLFSRYSSLWSHKKLHSGEKNYKCSICGLAFAKAVYLKNHARIHTGEKPYKCQTCGMQFSQSPHLKNHERTHSGERPYVCGVCDKGFARHATLWNHRRIHTGEKPYKCEICGSAFSQAAHLKNHAKVHSGEKPYKCEICSAAFADRFALKRHRGIHQKYGQTAPRQTSSDGMIVHKQEIPDMEDEAQQEVIIGGL,MAPPIT interaction score,Deaf1,0.235
RpS13 (protein) MGRMHAPGKGISQSALPYRRTVPSWLKLNADDVKEQIKKLGKKGLTPSKIGIILRDSHGVAQVRFVNGNKILRIMKSVGLKPDIPEDLYHMIKKAVAIRKHLERNRKDKDGKFRLILVESRIHRLARYYKTKSVLPPNWKYESSTASALVA,MAPPIT interaction score,Cnb,0.219
Mob4 (protein) MKMADGSTILRRNRPGTKSKDFCRWPDEPLEEMDSTLAVQQYIQQLIKRDPSNVELILTMPEAQDEGVWKYEHLRQFCMELNGLAVRLQKECSPSTCTQMTATDQWIFLCAAHKTPKECPAIDYTRHTLDGAACLLNSNKYFPSRVSIKESSVTKLGSVCRRVYRIFSHAYFHHRRIFDEFEAETYLCHRFTHFVTKYNLMSKENLIVPINVGENAAPGESEA,MAPPIT interaction score,DIP1,0.606
same,MAPPIT interaction score,kermit,0.744
same,MAPPIT interaction score,shv,0.755
Rad60 (protein) MSDDDCDIFSAARKRIPEIALPKNPYNLGNDSFSKEVDYDFIEDLPKKSTKTGKRKNPAATRKNPPKSQDDASPPKQAEHKAVEPEEDMRTERSLSPVSLLILEMEKKNGQQSDVEKHAKENDVGPVARRTRSSLNRSEMAPPPVSPTVEVPTQTKPKKRGQKKRTSLTTTTSNSASMEVSLPSIVGQNNEHISRRWTLAEVAARSKVVDSIDLVSAVAPRVEGFVNLDSEDEGEKEAPPVVEEENIFDNDNPTIEVALSWLGEIQIYKLRQHQKFKHLFKELASRNGIDENDITVDMYYNFVGPEDTPHSIGLKSFHTLTGHPTKSHNNNNVAAKIDYNPEALCRKPKKFQVKVQADKWKHPLVIPMKKTDNFKIIFIKCAEELNCDPRTIKLFFDGDLLDPNDTPNNQDMEGNEVIDLKIKA,MAPPIT interaction score,Cpr62Ba; MAPPIT configuration: N-C,-0.181
same,MAPPIT interaction score,Cpr62Ba; MAPPIT configuration: N-N,1.45
Aladin (protein) MAALSNLKQCPPFSTLPDLALRHNHIPELERYPQINLNSELLANPAGQRYYGGQSFVSVNEGVLKRIARSFFNGGFWKTLEEARSPETREQAPLIAQAGDLIAQFLGLATGLRILPHTQQLSAERIAQFVETRDWLNSDVRYLAWNQHFFCLAVAGVDDVVRIYTKSSSATTATVLKSPSQTQITCMAWRPLCASEIVIGCRQGLCFWEVDSTLHLGRTNAPSEIFKYPNNLPITSMQWNKDGTQLATASIGDRSIIIWQPDTGMMQPLKRLGPPGSLLKWSPDNDWLFAATVDRVFRVWNCHQQWTTERWVCGPGGYVQTACWSPCGRFLLFVSSAEPILYRLQFVQQSLLSSSADEKEILPIADLNACSIDANRTLVGGPAQQLAWDPHGNYLVVTFKATNCIAVFRTFIQKFDLQISAAYYLSGETAAEHPSFICFQPLYEDNDRSVLTIAWSSGRIQYYAFD,MAPPIT interaction score,CycG,-0.0444
Uro (protein) MFATPLRQPAAANHQTPKNSAGMDEHGKPYQYEITDHGYGKDAVKVLHVSRNGPVHAIQEFEVGTHLKLYSKKDYYQGNNSDIVATDSQKNTVYLLAKKHGIESPEKFALLLARHFINKYSHVEEAHVHVEAYPWQRVCQEETRTNVNGKCENGVQGNCDFSSIDNRSLHNHAFIFTPTALHYCDVVIRRTDPKQTVITGIKGLRVLKTTQSSFVNFVNDEFRSLPDQYDRIFSTVVDCSWEYSDTENLDFLRAWQTVKNIIIRNFAGDPQVGVSSPSVQHTLYLSERQVLDVLPQVSVISMTMPNKHYFNFDTKPFQKIAPGDNNEVFIPVDKPHGTIYAQLARKNINSHL,MAPPIT interaction score,Cpr56F,-0.112
mldr (protein) MYNLRLLRNLLPIAGHAHPRWLASQHKRRPQPGSLPADRLDQLRSDLFERRHELSGAEWTEVRRSLVDGYKHINGHNVDAVILGVCSAPNQLSLAKSYVEFLRSRGSKPNAATLGRLLRVYNAAYHERPLSEAEQSEILQICRSLQAEHETLDASSCENVIHGLVATSGDDWQRGLPLLEMMKVTSTPSVAAYSALAEKAFSVATPEQELAWRLLEEMATARKPPKCEVYLALLNRLANETAQLPAQLSLLLQFLERHEILVSQRVAIRLQELSSQVPQLLHTRTTHLGGLGKCQSCQQHLQPVAISDEEFRQLSECFLERVLIRRDVFQRSTPEEVARFKKFVEKTAPYDCVIDGLNVAYSTGTKKTPQQLAKLVATVVRHFREQDKRVLVLGREHMRNWSKQAMHYVHCNASLFLTSNLSHDDPFLLYATLRSGQETDFFSRDLMRSHAFHLGTELKPIFRRWQQEHQFSLVTQTQTGQIIVKEPVRHRLCAHQVADTWHVPYCAQYTPHPTDSFEVPANWLCIQMKEQTIPATKTKTKTTR,MAPPIT interaction score,CycG,-0.0303
same,MAPPIT interaction score,c-cup,-0.00733
same,MAPPIT interaction score,ix,0.483
eIF3i (protein) MRPLMLQGHERSITQIKYNREGDLLFSCSKDQKPNVWYSLNGERLGTYDGHQGAVWCLDVDWESRKLITGAGDMTAKIWDVEYGTVIASIPTKSSVRTSNFSFSGNQAAYSTDKAMGQSCELFLIDVRNADSSLSEQEPTLRIPMTESKITSMLWGPLDETIITGHDNGNIAIWDIRKGQKVVDSGTDHSAGINDMQLSKDGTMFVTASKDTTAKLFDSESLMCLKTYKTERPVNSAAISPIMDHVVLGGGQDAMEVTTTSTKAGKFDSRFFHLIYEEEFARLKGHFGPINSLAFHPDGKSYASGGEDGFVRVQTFDSTYFENIFE,MAPPIT interaction score,Dfd,0.00823
su(Hw) (protein) MSASKEGKEKKGKLLGVENISPPKDKRPATRMKLLNDVGAGEDSEASTTTTTSRTPSNKQEKRGSVAGSRIKILNEEILGTPKTEKRGATKSTAPAASTVKILNEKKTPSATVTAVETTKIKTSPSKRKKMEHYVLQAVKSENTKADTTVTVVTEEDDTIDFILADDEEVVPGRIENNNGQEIVVTEDDEDLGEDGDEDGEDSSGKGNSSQTKIKEIVEHVCGKCYKTFRRVQSLKKHLEFCRYDSGYHLRKADMLKNLEKIEKDAVVMEKKDICFCCSESYDTFHLGHINCPDCPKSFKTQTSYERHIFITHSEFSDFPCSICNANLRSEALLALHEEQHKSRGKPYACKICGKDFTRSYHLKRHQKYSSCSSNETDTMSCKVCDRVFYRLDNLRSHLKQHLGTQVVKKPEYMCHTCKNCFYSLSTLNIHIRTHTGEKPFDCDLCDKKFSALVALKKHRRYHTGEKPYSCTVCNQAFAVKEVLNRHMKRHTGERPHKCDECGKSFIQATQLRTHSKTHIRPFPCEQCDEKFKTEKQLERHVKTHSRTKRPVFSCAECKRNFRTPALLKEHMDEGKHSPKQQRSSMRSAVKIMERTDCAICDKNFDSSDTLRRHIRTVHECDPDDIFGVEPHPSKRAKKDIESEEVVPVALNTSAGSLISSQTDGNGVVVREFLVDEGDGAAQTITLENETYTILPLDGAIEGEQLTDEAGVKPEAKKEEAQVSPVVKKEQRKSLAASLAAAIADNLEESCSEDDFSGEILTEEDIKLKENVGKLIDMLVDPPILKKYGWPNAPEETVLCKVIENCGHDLTKGGENYAELDYGSRMREYCKLLFTVVIHNDSIKSLLNNFPIDDVIEYVLGDEDQDEGGLDKDNESHSGDEEAVSVTGETKTNEIREKPEKKEVSAKSEKKEIVGKAVDKDNSEEVVRENKKKPVGEQEKA,MAPPIT interaction score,Cp190,0.105
same,MAPPIT interaction score,mod(mdg4); MAPPIT configuration: N-C,2.52
same,MAPPIT interaction score,mod(mdg4); MAPPIT configuration: N-N,0.317
Eno (protein) MSWTASVFLRTSTTSMKFLRLRWPLPRIPQNKSANVAPRFRSKSAVSQLSSGFKFVQIRKSTCDSNEMTIKAIKARQIYDSRGNPTVEVDLTTELGLFRAAVPSGASTGVHEALELRDNDKANYHGKSVLKAVGHVNDTLGPELIKANLDVVDQASIDNFMIKLDGTENKSKFGANAILGVSLAVAKAGAAKKGVPLYKHIADLAGNKEIILPVPAFNVINGGSHAGNKLAMQEFMILPTGATSFTEAMKMGSEVYHHLKNVIKAKFGLDATAVGDEGGFAPNIQSNKEALNLISDAIAKAGYTGKIEIGMDVAASEFYKDGQYDLDFKNEKSDKSQWLPADKLANLYQEFIKDFPIVSIEDPFDQDHWEAWSNLTGCTDIQIVGDDLTVTNPKRIATAVEKKACNCLLLKVNQIGTVTESIAAHLLAKKNGWGTMVSHRSGETEDSFIGDLVVGLSTGQIKTGAPCRSERLAKYNQILRIEEEIGAGVKFAGKSFRKPQ,MAPPIT interaction score,Cyp1; MAPPIT configuration: N-C,0.69
same,MAPPIT interaction score,Cyp1; MAPPIT configuration: N-N,-0.102
